Screens from PubChem.
Sampled rows, rich in hits. Any-hit rate of the full collection: about 3.6%.
CRFBP-R2 block: antagonists of CRF-BP/CRF-R2 complex, primary screen, cell-based, HEK293, calcium dye fluorescence, uHTS. CRF-induced calcium fluorescence. inhibition, % at 11.8 µM. 0.59% of 350,000 active;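 active = inhibition of the ligand-induced calcium signal above about 50% at the single tested concentration, limit read from the data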
CendR NRP1 mod: modulators of CendR peptide binding to NRP-1, primary screen, biochemical, fluorescence polarization, uHTS. inhibition, % at 25 µM. Neuropilin-1 (Homo sapiens), O14786. 0.85% of 360,000 active. FAM-RPARPAR peptide binding to NRP-1. AID 602438, 2012;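 active = inhibition or corrected inhibition above about 18%, plus a signal ratio from 0.5 to 1.5, limit read from the data, passing the limit was not always enough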
NadD block: inhibitors of S. aureus NadD, primary screen, biochemical, colorimetric, uHTS; AID 602399, 2012; Nicotinate-nucleotide adenylyltransferase NadD (Staphylococcus aureus N315); purified NadD enzyme, colorimetric absorbance read-out; inhibition, % at 20 µM; 0.78% of 360,000 active; in the data active = inhibition above about 26%
FAS TE block: FAS thioesterase domain inhibitors, primary screen, biochemical, fluorescence intensity, uHTS. 0.67% of 360,000 active. recombinant FAS-TE, OMFH fluorogenic substrate, fluorescence endpoint. inhibition, % at 15 µM. AID 602261, 2012;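 active = compounds whose normalised, plate-corrected inhibition of enzyme fluorescence in the single-dose primary screen is 50% or more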
Target sequence (P49327 whole entry, looked up, the tested form may be a part): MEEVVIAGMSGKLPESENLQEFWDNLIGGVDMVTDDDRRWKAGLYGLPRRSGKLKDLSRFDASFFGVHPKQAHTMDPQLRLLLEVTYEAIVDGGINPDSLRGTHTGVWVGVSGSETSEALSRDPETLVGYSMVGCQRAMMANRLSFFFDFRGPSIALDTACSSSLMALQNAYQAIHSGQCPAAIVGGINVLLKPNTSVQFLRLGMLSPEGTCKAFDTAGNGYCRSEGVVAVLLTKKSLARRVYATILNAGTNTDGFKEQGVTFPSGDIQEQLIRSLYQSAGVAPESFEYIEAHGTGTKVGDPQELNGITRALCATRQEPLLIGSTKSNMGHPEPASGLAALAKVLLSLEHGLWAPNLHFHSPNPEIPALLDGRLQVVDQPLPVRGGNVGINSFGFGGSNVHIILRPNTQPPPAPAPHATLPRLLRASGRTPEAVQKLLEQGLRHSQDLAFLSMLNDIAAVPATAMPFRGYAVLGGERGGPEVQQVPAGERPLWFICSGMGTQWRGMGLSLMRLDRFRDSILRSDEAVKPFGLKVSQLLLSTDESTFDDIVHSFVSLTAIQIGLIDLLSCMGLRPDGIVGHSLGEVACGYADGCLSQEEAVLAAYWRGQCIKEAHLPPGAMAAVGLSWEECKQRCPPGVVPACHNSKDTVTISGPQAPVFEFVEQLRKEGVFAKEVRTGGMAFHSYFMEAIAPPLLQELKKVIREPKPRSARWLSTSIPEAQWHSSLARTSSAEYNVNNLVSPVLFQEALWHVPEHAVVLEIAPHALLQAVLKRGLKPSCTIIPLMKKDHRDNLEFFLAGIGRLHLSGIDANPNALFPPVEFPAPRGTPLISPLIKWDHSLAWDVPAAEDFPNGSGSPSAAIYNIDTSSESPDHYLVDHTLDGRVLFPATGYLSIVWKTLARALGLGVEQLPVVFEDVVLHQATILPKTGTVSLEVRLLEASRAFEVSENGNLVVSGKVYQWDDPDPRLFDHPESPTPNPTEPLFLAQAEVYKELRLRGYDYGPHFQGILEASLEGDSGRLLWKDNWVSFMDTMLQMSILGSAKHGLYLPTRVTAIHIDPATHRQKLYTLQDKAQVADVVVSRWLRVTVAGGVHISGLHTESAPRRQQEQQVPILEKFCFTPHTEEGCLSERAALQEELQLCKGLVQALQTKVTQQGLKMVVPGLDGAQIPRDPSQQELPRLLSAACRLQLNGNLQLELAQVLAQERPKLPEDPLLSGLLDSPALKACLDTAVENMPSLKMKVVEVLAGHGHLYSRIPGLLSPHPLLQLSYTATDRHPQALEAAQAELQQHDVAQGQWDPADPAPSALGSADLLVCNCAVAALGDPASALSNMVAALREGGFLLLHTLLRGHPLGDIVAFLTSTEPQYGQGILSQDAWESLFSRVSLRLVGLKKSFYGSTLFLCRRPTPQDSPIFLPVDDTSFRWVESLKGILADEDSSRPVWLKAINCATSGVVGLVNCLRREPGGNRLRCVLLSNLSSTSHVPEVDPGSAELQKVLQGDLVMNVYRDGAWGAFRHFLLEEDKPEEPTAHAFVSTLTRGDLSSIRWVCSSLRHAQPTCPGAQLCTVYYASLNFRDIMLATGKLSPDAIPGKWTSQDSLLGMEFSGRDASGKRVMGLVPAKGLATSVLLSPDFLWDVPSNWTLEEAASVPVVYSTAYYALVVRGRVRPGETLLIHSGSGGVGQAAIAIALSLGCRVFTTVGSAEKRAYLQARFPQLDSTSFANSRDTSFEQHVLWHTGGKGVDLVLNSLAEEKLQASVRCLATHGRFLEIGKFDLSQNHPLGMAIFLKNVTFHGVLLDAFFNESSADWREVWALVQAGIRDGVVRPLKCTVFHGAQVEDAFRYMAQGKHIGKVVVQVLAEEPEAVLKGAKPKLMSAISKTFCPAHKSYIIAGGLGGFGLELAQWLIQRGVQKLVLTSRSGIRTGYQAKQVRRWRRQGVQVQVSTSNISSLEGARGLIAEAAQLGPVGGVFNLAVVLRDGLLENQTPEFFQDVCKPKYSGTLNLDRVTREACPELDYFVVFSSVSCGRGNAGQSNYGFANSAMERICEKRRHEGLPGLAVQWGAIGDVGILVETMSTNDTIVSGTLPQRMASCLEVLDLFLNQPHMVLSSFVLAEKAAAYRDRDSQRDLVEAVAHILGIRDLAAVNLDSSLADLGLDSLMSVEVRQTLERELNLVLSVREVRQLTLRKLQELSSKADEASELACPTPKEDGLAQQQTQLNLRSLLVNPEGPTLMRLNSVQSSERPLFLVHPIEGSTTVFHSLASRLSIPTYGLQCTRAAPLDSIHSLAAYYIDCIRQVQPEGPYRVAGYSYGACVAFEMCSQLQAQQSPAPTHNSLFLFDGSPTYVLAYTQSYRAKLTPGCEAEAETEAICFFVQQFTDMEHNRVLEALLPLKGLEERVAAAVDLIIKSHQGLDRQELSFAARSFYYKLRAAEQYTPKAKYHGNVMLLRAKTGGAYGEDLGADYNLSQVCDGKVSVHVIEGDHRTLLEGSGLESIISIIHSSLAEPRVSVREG
Myeloid diff MLP: induction of myeloid progenitor differentiation, primary screen, cell-based, flow cytometry, MLPCN library; ER-HoxA9 myeloid progenitors, lysozyme-GFP differentiation; 1% of 360,000 active; calls only at 10 µM; AID 624256, 2012;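 active = normalized GFP-positive differentiation at or above the plate's own cutoff, the solvent-only control mean plus 3 SD; inconclusive = no clear call, values can overlap the other calls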;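 also: cells exposed to compound for four days before flow analysis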
Each line names hits and unclear results; the compound was inactive in the other large screens.

O=C(/C=C/c1cccnc1)c1ccc(NC(=O)c2cccc(Br)c2)cc1	CendR NRP1 mod 19.0 (no result: Myeloid diff MLP)
NC(=O)c1ccc(NCc2ccco2)c([N+](=O)[O-])c1	CRFBP-R2 block 71.0
Cc1cc(C)nc(NC(=S)Nc2cccc(Cl)c2Cl)c1	Myeloid diff MLP active
O=C1[C@H]2[C@@H](c3ccc(Cl)cc3)N3C(=O)N(c4cccc(F)c4)C(=O)[C@@]3(Cc3ccc(Cl)cc3)[C@H]2C(=O)N1C1CCCCC1	FAS TE block 96
CC(=O)/C=C/n1c(=S)oc2ccccc21	CRFBP-R2 block 70 (no result: CendR NRP1 mod, NadD block, FAS TE block, Myeloid diff MLP)
S=C(NCc1ccccc1)Nc1ccncc1	Myeloid diff MLP active
CCOc1ccccc1NC(=O)NCCC1=CCCCC1	none
Cc1cc(/C=N/NC(=O)c2ccoc2C)cc(C)c1O	CRFBP-R2 block 68
C[C@H]1CN([C@@H](C)CO)C(=O)CCCn2cc(nn2)CO[C@@H]1CN(C)S(=O)(=O)c1ccc(Oc2ccccc2)nc1	Myeloid diff MLP active
NC(Cc1ccccc1)c1csc(NC(=O)Nc2ccccc2Oc2ccccc2)n1 (stereo not drawn)	Myeloid diff MLP active (no result: CRFBP-R2 block)
CCOC(=O)C(Cc1ccccc1)NC(=O)CCc1nnc2ccc(N3CCCCC3)nn12 (stereo not drawn)	none
CC(C)(C)n1nnnc1C(c1ccc(Cl)cc1)N(Cc1cccnc1)Cc1ccco1 (stereo not drawn)	CRFBP-R2 block 59
O=C1Nc2ccccc2/C1=N/N=C/c1cccc(O)c1	none
COc1ccc(C(C)(C)C)cc1NC(=O)CCc1c(C)noc1C	CendR NRP1 mod 28
COc1ccccc1CN1CCNC(=O)C1CC(=O)NC1CCCCCC1 (stereo not drawn)	CendR NRP1 mod 26
CC(C)(C)C(C(=O)Oc1ccccc1)c1ccccc1 (stereo not drawn)	none
CCOC(=O)C1CCN(C(=O)Nc2ccc3nc(-c4ccco4)c(-c4ccco4)nc3c2)CC1	NadD block 65.7
Cc1ccc(NC(=O)CC2C(=O)NCCN2C(=O)c2ccc(F)cc2)cc1 (stereo not drawn)	none
COc1ccc([C@H]2CC(=O)C=C(c3ccccc3C(F)(F)F)C2)cc1	CendR NRP1 mod 28.7
O=c1oc(Nc2ccccc2F)nc2ccccc12	CendR NRP1 mod 37
N#Cc1cc([N+](=O)[O-])ccc1NC(=O)COC(=O)C1CCC(=O)N1 (stereo not drawn)	none
COC(=O)C[C@H]1c2cc(F)cc(F)c2S(=O)(=O)N1C1CCN(Cc2ccccc2)CC1	CendR NRP1 mod 27
COC(=O)c1ccc(CNC(=O)C(Cc2ccccc2)NC(=O)c2ccccc2)cc1 (stereo not drawn)	none
COC(=O)C[C@H]1c2cc(C(F)(F)F)ccc2S(=O)(=O)N1Cc1ccccc1	CendR NRP1 mod 25
CCOC(=O)c1c(C)[nH]c(C(=O)COC(=O)c2[nH]c(C)c(C(C)=O)c2C)c1C	Myeloid diff MLP active
CC(C)[C@@H]1Cc2[nH][nH]c(=O)c2[C@H](c2ccc(F)cc2)O1	none (no result: CRFBP-R2 block)
COc1ccccc1CNC(=O)COC(=O)c1cc(=O)[nH]c2ccccc12	none
Cc1cc(/C=N/NC(=O)CC#N)c(C)n1-c1ccc([N+](=O)[O-])cc1	none
CC(CN1CCOCC1)OC(=O)c1ccc2c(c1)OCCO2 (stereo not drawn)	CendR NRP1 mod 27
CN(C)CCNC(=O)C(=O)c1c(-c2ccccc2)cc2ccccn12	CRFBP-R2 block 65
Cc1cc(C)c2nc(-c3ccccn3)cc(C(=O)Nc3ccc(S(=O)(=O)Nc4cc(C)on4)cc3)c2c1	NadD block 61.2
CCCC1NC(=O)c2cc3ccccc3cc2-n2c1nc1ccc(C)cc1c2=O (stereo not drawn)	none
COc1cccc2c1C(=O)c1c(O)c3c(c(O)c1C2=O)C[C@@](O)(C(=O)CO)C[C@@H]3OC1CC(N)C(O)C(C)O1 (stereo partly drawn)	NadD block 53 (no result: Myeloid diff MLP)
Cc1cc2c(cc1C)-c1nnnn1C(N1CCCCC1)C(=O)N2 (stereo not drawn)	CendR NRP1 mod 21 (no result: CRFBP-R2 block, NadD block, FAS TE block)
OCC[C@@H]1C[C@@H](O)[C@H](O)[C@]2(OCCc3ccccc32)O1	none
COc1ccc2cc(C(=O)N3CCN(Cc4ccc5c(c4)OCO5)CC3)[nH]c2c1	CRFBP-R2 block 50
CCN(C1CCCCC1)S(=O)(=O)CCNC(=O)c1ccc(OC)cc1	none
Cc1nn(Cc2cccc(C(=O)Nc3ccn(Cc4c(F)c(F)cc(F)c4F)n3)c2)c(C)c1[N+](=O)[O-]	none
O=C(NCC(F)(F)F)c1cc2c(c(-c3cccc(-c4ccccc4F)c3)n1)[C@@H](CCO)N(C(=O)CC1CC1)C2	none (no result: CRFBP-R2 block)
O=C(COc1cc(Cl)ccc1Cl)Nc1nnc(C2CC2)s1	none
COc1cc(OC)c(OC)cc1CNC(=O)c1cc(S(=O)(=O)N(C)c2ccccc2OC)ccc1C	none
O=C1OC(N2C(=O)CC[C@H]2C(=O)NCC2CCCO2)c2ccccc21 (stereo partly drawn)	CendR NRP1 mod 21.7
CC1CCN(C(=O)c2[nH]cnc2C(=O)NCc2ccc(CNC(=O)OC(C)(C)C)cc2)CC1	CendR NRP1 mod 30.0
CCOc1ccc(N(Cc2ccc(OC)cc2)C(=O)c2ccco2)cc1	none
COc1ccc(OCc2cccc(C(=O)Nn3cc([N+](=O)[O-])cn3)c2)cc1	CRFBP-R2 block 53
CSCCCNC(=S)N1CCN(c2ccc(C(C)=O)cc2)CC1	CendR NRP1 mod 24
COc1ccc(-n2ncc3c2CC(C)(C)CC3NC(=O)c2ccc(OC)o2)cc1 (stereo not drawn)	none
O=C(CCNS(=O)(=O)c1ccc(Br)cc1)NCCCSc1ccccc1	none
NC(=O)N(N)c1nc(N2CCCC2)nc(N2CCCC2)n1	none
Cc1ccccc1N(C(=O)c1csnn1)C(C(=O)NC1CCCCC1)c1ccncc1 (stereo not drawn)	Myeloid diff MLP active
CCN(CC)c1nc2cc(OC)ccc2cc1C#N	Myeloid diff MLP active
CCCCN(C(=O)c1cc(-c2ccncc2)nc2ccccc12)c1c(N)n(CC(C)C)c(=O)[nH]c1=O	none
Cc1c(C(=O)NCc2ccccc2C(F)(F)F)sc(=O)n1Cc1ccc(Cl)c(Cl)c1	none (no result: CRFBP-R2 block)
COc1cccc(COC(=O)C2CC(=O)N(Cc3ccccc3)C2)c1OC (stereo not drawn)	none
Cc1ccc(CSC(Nc2ccc(F)cc2)=C(C#N)C#N)cc1	CRFBP-R2 block 71.8
S=C(NCc1ccccc1)Nc1ccc(Cl)cc1	CRFBP-R2 block 57 (no result: Myeloid diff MLP)
Cc1nn2c(=O)[nH]cnc2c1Cl	none
